Laboratory results: PubChem BioAssay (EPA / NIEHS)
Several values for one entry are separate records, joined by “and”; a condition that tells them apart may be missing. Equal values may be shown once. A structure can be active in one record and inactive in another. Activity calls are given as the source filed them. Rule for the calls: active = hit-call score of the fitted dose curve at least 0.9, where 1 is the maximum; inactive = score below 0.9.

Key:
[1] = ATG_CRE_CIS: Attagene CIS-FACTORIAL HepG2 Assay for human cAMP Responsive Element (CRE) binding protein 3 (AID 2282926); conditions: HepG2 CRE cis-reporter, Attagene multiplexed mRNA; actives raise or lower the signal
In short: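 Human liver HepG2, transient MRTU transfection, 24 h compound exposure. Total RNA → oligo(dT) RT → PCR → 6-FAM primer extension → HpaI cut → CE. Activity called both directions vs DMSO.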

[2] = ATG_CMV_CIS: Attagene CIS-FACTORIAL HepG2 Assay for human CMV (Internal Marker) (AID 2282928); conditions: HepG2 CMV promoter reporter, transcription factor profiling; actives raise or lower the signal;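 note: endpoint acts as a background internal control marker rather than a target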
In short: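 HepG2 cells transiently transfected with multiple cis-regulated reporter units; 24 h compound exposure. Reporter mRNA quantified by RT-PCR, 6-FAM primer-extension labeling, HpaI digestion and capillary electrophoresis; bidirectional fitting against DMSO baseline.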

[3] = ATG_DR4_LXR_CIS: Attagene CIS-FACTORIAL HepG2 Assay for human Liver X Receptor (LXR), DR4 submotif (AID 2282929); conditions: HepG2 Attagene DR4 cis-reporter, mRNA transcription; actives raise or lower the signal
In short: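 HepG2 cells were transiently transfected with multiple cis-regulated reporter units and dosed for 24 hours. The DR4 reporter mRNA was quantified by RT-PCR, 6-FAM labelling and capillary electrophoresis. Bidirectional fits used DMSO as baseline.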

[4] = ATG_AP_1_CIS: Attagene CIS-FACTORIAL HepG2 Assay for human Activator Protein 1 (AP-1) (AID 2282931); conditions: HepG2 Attagene cis-factorial AP-1 reporter mRNA; actives raise or lower the signal
In short: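 HepG2 cells transiently transfected with cis-element-driven reporter transcription units, dosed for 24 hours. Reporter mRNA measured by RT-PCR, 6-FAM labelling, HpaI digestion and capillary electrophoresis. Bidirectional fitting against DMSO baseline.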

[5] = ATG_AP_2_CIS: Attagene CIS-FACTORIAL HepG2 Assay for human Activator Protein 2 (AP-2) (AID 2282932); conditions: HepG2 AP-2 cis-reporter, Attagene transcription factor profiling; actives raise or lower the signal
In short: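 Multiplexed mRNA reporter assay in HepG2: cis-regulated units report endogenous factor activity after 24 h treatment. Fluorescence from capillary electrophoresis of RT-PCR products gives the signal, with DMSO as baseline.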

[6] = ATG_BRE_CIS: Attagene CIS-FACTORIAL HepG2 Assay for human Bone Morphogenetic Protein (BMP) Response Element (BRE) (AID 2282933); conditions: HepG2 BMP response element reporter, Attagene transcription factor profiling; actives raise or lower the signal
In short: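 A HepG2 multiplex reporter system measured inducible reporter mRNA 24 h post-dosing. Detection: RT-PCR, 6-FAM primer extension, HpaI digestion, capillary electrophoresis. Activity fitted bidirectionally relative to DMSO.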

[7] = target: Transcription factor E2F1 (Homo sapiens) (UniProt Q01094); test: ATG_E2F_CIS: Attagene CIS-FACTORIAL HepG2 Assay for human E2F Transcription Factor 1 (AID 2282935); conditions: HepG2 Attagene cis-reporter, E2F reporter RNA transcripts; actives raise or lower the signal
In short: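 Measures reporter transcript levels via RT-PCR with capillary electrophoresis detection in HepG2 cells harboring cis-regulated reporter units; 24 h post-dose; bidirectional curve fitting with DMSO as baseline.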

[8] = target: Aryl hydrocarbon receptor (Homo sapiens) (UniProt P35869); test: ATG_Ahr_CIS: Attagene CIS-FACTORIAL HepG2 Assay for human Aryl Hydrocarbon Receptor (Ahr) (AID 2282930); conditions: HepG2 AhR cis-factorial reporter transcription; actives raise or lower the signal
In short: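 HepG2 cells transiently transfected with cis-element-driven multiplexed reporter units; endogenous AhR activity read as reporter mRNA 24 h after dosing, via RT-PCR, 6-FAM labelling, HpaI digestion and capillary electrophoresis. Bidirectional fit relative to DMSO.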

[9] = target: Retinoic acid receptor alpha (Homo sapiens) (UniProt P10276); test: ATG_DR5_RAR_CIS: Attagene CIS-FACTORIAL HepG2 Assay for human Retinoic Acid Receptor Alpha (RARE), DR5 submotif (AID 2282934); conditions: HepG2 Attagene cis-factorial RARE DR5 reporter, mRNA; actives raise or lower the signal;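 for AC50: reporter responds to endogenous RAR alpha beta and gamma in HepG2 not RARA alone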
In short: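 HepG2 cells transiently transfected with multiplexed reporter units; DR5 cis-element drives reporter through endogenous transcription factors. After 24 h dosing, reporter mRNA quantified by RT-PCR, fluorescent labeling, HpaI digestion and capillary electrophoresis; bidirectional fitting versus DMSO.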

Measured: AC50

Chain of Retinoic acid receptor alpha (Homo sapiens) (P10276 whole entry, looked up): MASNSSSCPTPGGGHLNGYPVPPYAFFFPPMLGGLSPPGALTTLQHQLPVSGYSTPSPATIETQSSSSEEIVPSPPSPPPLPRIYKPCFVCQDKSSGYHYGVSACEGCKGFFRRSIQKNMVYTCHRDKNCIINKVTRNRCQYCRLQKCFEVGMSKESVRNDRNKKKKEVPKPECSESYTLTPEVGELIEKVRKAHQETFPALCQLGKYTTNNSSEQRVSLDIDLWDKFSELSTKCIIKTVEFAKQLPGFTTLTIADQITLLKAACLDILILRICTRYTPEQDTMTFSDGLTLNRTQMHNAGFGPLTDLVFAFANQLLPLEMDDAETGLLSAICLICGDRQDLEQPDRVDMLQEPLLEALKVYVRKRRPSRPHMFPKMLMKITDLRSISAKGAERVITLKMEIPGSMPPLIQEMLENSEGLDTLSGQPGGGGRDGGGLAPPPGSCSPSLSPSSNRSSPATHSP
Chain of Aryl hydrocarbon receptor (Homo sapiens) (P35869 whole entry, looked up): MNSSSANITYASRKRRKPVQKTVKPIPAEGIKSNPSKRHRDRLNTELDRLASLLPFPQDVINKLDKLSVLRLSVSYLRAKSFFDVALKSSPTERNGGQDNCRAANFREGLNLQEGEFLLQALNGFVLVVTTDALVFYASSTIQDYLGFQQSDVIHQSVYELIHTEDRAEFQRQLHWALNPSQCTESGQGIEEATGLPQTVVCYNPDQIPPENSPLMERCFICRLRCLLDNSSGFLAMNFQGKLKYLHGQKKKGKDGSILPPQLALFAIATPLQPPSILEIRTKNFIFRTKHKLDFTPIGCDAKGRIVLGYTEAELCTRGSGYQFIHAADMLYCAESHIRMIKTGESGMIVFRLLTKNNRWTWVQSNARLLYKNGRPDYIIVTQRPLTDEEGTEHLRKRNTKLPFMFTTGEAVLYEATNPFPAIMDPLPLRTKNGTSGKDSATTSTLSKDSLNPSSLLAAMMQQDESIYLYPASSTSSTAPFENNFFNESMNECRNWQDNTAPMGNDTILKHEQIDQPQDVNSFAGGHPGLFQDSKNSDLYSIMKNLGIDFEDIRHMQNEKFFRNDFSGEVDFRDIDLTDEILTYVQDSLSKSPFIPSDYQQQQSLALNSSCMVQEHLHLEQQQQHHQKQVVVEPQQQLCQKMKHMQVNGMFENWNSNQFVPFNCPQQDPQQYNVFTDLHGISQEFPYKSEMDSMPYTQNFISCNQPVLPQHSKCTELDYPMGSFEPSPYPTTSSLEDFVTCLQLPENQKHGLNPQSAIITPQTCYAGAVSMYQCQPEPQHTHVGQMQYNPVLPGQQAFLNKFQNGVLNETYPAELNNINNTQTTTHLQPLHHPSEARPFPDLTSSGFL
Chain of Transcription factor E2F1 (Homo sapiens) (Q01094 whole entry, looked up): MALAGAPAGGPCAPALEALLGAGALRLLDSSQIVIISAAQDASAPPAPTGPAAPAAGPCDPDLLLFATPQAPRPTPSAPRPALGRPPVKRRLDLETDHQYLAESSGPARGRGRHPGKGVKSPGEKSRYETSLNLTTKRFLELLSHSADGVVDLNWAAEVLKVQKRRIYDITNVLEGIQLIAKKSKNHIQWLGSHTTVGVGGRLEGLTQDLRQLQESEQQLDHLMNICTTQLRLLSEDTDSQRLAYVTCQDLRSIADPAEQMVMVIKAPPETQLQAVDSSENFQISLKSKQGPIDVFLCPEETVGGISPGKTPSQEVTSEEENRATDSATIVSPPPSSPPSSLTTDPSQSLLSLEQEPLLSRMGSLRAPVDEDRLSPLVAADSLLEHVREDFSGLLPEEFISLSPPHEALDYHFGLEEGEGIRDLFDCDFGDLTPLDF

CN1C(=O)CC[C@H]1c1cccnc1
inactive: [1] | [2] | [3] | [4] | [5] | [6] | [7]

O=C(OCCCCCCOC(=O)c1ccccc1)c1ccccc1
inactive: [1] | [2] | [3] | [8] | [4] | [5] | [6] | [9] | [7]

O=C1c2ccccc2C(=O)N1CCc1noc(-c2ccc(CN3CCCCCC3)s2)n1
inactive: [1] | [2] | [8] | [5] | [9] | [7]
active: [3] 84.5 µM | [4] 24.7 µM | [6] 56.6 µM

O=C(O)c1ccccc1C(=O)OCc1ccccc1
inactive: [1] | [2] | [3] | [8] | [4] | [5] | [6] | [9] | [7]

Oc1ccc2ccccc2c1
active: [3] 100 µM
inactive: [1] | [2] | [4] | [5] | [6] | [9] | [7]

CCCCOC(=O)CC(CC(=O)OCCCC)(OC(C)=O)C(=O)OCCCC
inactive: [1] | [2] | [3] | [8] | [4] | [5] | [6] | [7]
active: [3] 23.4 µM | [6] 42.6 µM

Cc1cccc2ccccc12
inactive: [1] | [2] | [3] | [8] | [4] | [5] | [6] | [9] | [7]

Cc1ncc(CO)c(CO)c1O
inactive: [1] | [2] | [3] | [4] | [5] | [6] | [7]

CC[C@@H]1C[C@H](N(Cc2cc(C(F)(F)F)cc(C(F)(F)F)c2)C(C)=O)c2cc(C(F)(F)F)ccc2N1C(=O)OC(C)C
inactive: [1] | [2] | [3] | [8] | [4] | [5] | [6] | [7]
active: [9] 0.362 µM

O=C1CCC(C2CCCCC2)CC1
active: [2] 100 µM and 39.3 µM | [3] 164 µM and 171 µM and 160 µM | [4] 133 µM [middle of 4 runs] | [5] 163 µM | [6] 147 µM and 156 µM
inactive: [1] | [2] | [3] | [5] | [6] | [9] | [7]

CCOC(=O)O[C@H](C)OC(=O)c1ccc2c(c1)cc(C(=O)NC1CCN(C(C)C)CC1)n2Cc1cc(-c2ccc(Cl)s2)on1
inactive: [1] | [2] | [3] | [4] | [5] | [6] | [7]
active: [9] 42.2 µM

CCO[Si](CCCNC(N)=O)(OCC)OCC
inactive: [1] | [2] | [3] | [4] | [5] | [6] | [9] | [7]

O=C(Nc1ccc(Cl)cc1)Nc1ccc(Cl)c(Cl)c1
inactive: [2] | [8] | [5] | [9] | [7]
active: [1] 4.04 µM | [3] 10.5 µM | [4] 10.5 µM | [6] 5.32 µM

Clc1ccccc1C(c1ccccc1)(c1ccccc1)n1ccnc1
inactive: [1] | [5] | [9] | [7]
active: [2] 17.8 µM | [3] 1.48 µM | [8] 3.01 µM | [4] 10.4 µM | [6] 11.1 µM

O=C(O)Cn1c(=O)n(Cc2ccc(Br)cc2F)c(=O)c2ccc(Cl)cc21
inactive: [1] | [2] | [3] | [8] | [4] | [5] | [6] | [9] | [7]

CC(C)(c1cc(Br)c(O)c(Br)c1)c1cc(Br)c(O)c(Br)c1
inactive: [5] | [6] | [7]
active: [1] 46 µM and 44.2 µM | [2] 53.3 µM and 58.5 µM | [3] 12.5 µM and 13.9 µM | [4] 58.4 µM and 53.2 µM | [5] 55.8 µM | [6] 46.6 µM | [9] 25.6 µM and 14.2 µM

CC(C)(O)c1ccc(CNC(=O)c2cccnc2Oc2ccc3nonc3c2)cc1
inactive: [1] | [2] | [3] | [8] | [4] | [5] | [6] | [9] | [7]

CO[C@H]1/C=C/O[C@@]2(C)Oc3c(C)c(O)c4c(O)c(c(/C=N/N5CCN(C)CC5)c(O)c4c3C2=O)NC(=O)/C(C)=C\C=C\[C@H](C)[C@H](O)[C@@H](C)[C@@H](O)[C@@H](C)[C@H](OC(C)=O)[C@@H]1C
inactive: [1] | [2] | [3] | [4] | [5] | [6] | [9] | [7]

CCCCCCCCCC(=O)O
inactive: [1] | [2] | [3] | [4] | [5] | [6] | [9] | [7]

Cc1oc2c(NC(=O)c3c(Cl)cccc3Cl)cccc2c1C(C)(C)O
inactive: [1] | [3] | [5] | [7]
active: [2] 6.16 µM | [8] 4.28 µM | [4] 38 µM | [6] 152 µM | [9] 3.06 µM
